NEFA release change data for one compound are collected here from PubChem BioAssay AID1547 (National Center for Advancing Translational Sciences (NCATS), 2009).

The source made the active and inactive calls.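 The calls were made as follows: active = compound that significantly cut labelled fatty acid release from lipid-loaded liver cells compared with solvent alone; inactive = the rest.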

This test is described as follows: Secondary Assay for lipid storage modulators. NEFA Incorporation/Release. As to conditions: AML12 cells, [3H]oleic acid NEFA release, at 5 µM, stronger effect = lower value. From the text:
Data Source: University of Maryland BioAssay Type: Secondary Description: NIH Molecular Libraries Probe Production Centers Network [MLPCN] NIH Chemical Genomics Center [NCGC] Assay Submitter (PI): Carole Sztalryd; GRECC/Geriatrics, Veterans Affairs Medical Center, Department of Medicine, School of Medicine, University of Maryland, Baltimore, Maryland, USA. Beller, Mathias; Max-Planck-Institut fur Biophysikalische Chemie, Germany. NCGC Assay Overview: Storing lipids as a reservoir for energy or the anabolism of elementary metabolites is a common feature of probably all cells and is conserved from bacteria to humans. The universal cellular lipid storage organelle is the so-called lipid storage droplet (LD). Although ubiquitous, LDs share a simple structure composed of a hydrophobic core that harbors the storage lipids, which is shielded by a droplet-specific phospholipid monolayer to which proteins are attached. The current model of LD biogenesis involves an incorporation of the lipid core into the membrane leaflets of the endoplasmic reticulum (ER) followed by a subsequent budding-like maturation of a LD, which ultimately pinches off. Once released, LD volume can increase by localized lipogenesis or fusion of existing droplet. Storage lipids are re-mobilized enzymatically by lipase activity. Lipase regulation in the adipocyte is heavily studied and involves multiple components including catecholamine signaling, the LD-associated proteins Perilipin and comparative gene identification (CGI-58) and at least two lipases named hormone sensitive lipase (HSL) and adipocyte triglyceride lipase (ATGL). LD regulation outside of the adipocyte is poorly understood and only few components are known. However, there is an urgent need to learn more about ectopic fat depots as mislocalized storage of lipids, for example in the liver or muscle, is an eminent health problem associated with insulin resistance or the metabolic syndrome. We developed a laser-scanning cytometer assay to enable 1,536-well screening and combined the results of the small molecules screen with an RNAi database based on lipid storage. […]
Assay Protocol Summary: Measurements of NEFA released from lipid droplets or incorporated into the TG fraction were performed as previously described. […] Lipolysis was determined by measuring radioactivity released into the media in 1 h. […] Lipids were extracted by the Bligh-Dyer method, and 10% of the total lipid was analyzed by thin layer chromatography. AML12 cells treated with or without specific siRNAs were additionally incubated with either vehicle (DMSO), 5 uM of Exo1 (12.5 mg/ml DMSO), or BFA (10 mg/ml DMSO) during the time of radioactivity release into the media (2 h). NEFA incorporation into the TG fraction and NEFA release are calculated as […]/mg protein. […]

For the compound `COC(=O)c1ccccc1NC(=O)c1ccc(F)cc1`, the NEFA release change is -0.35 nmol/mg (active). The same compound returned an NEFA release change (gammaCOP siRNA treatment) of -0.3 nmol/mg. Where the note is “measured here: ATGL siRNA treatment”, this compound had an NEFA release change of -0.63 nmol/mg. Where the note is “measured here: control siRNA treatment”, this compound came in with an NEFA release change of -0.47 nmol/mg.
